From ChEMBL document CHEMBL1157539, “Thousands of chemical starting points for antimalarial lead identification” (Nature, 2010)

How the values were obtained:
Format in all cases: functional
Plasmodium falciparum [1] = experiment: GSK_TCMDC: Inhibition of Plasmodium falciparum 3D7 in whole red blood cells, using parasite LDH activity as an index of growth. Test compounds present at 2uM
Plasmodium falciparum [2] = experiment: GSK_TCMDC: Inhibition of Plasmodium falciparum Dd2 in whole red blood cells, using parasite LDH activity as an index of growth. Test compounds present at 2uM
HepG2 = experiment: GSK_TCMDC: Percent inhibition of human HepG2 cell line. Test compounds present at 10uM.

Compound | Inhibition (Plasmodium falciparum [1]) [%] | Inhibition (Plasmodium falciparum [2]) [%] | Inhibition (HepG2) [%]
Fc1cccc(COc2ccc(Nc3ncnc4sc(C#Cc5ncc[nH]5)cc34)cc2Cl)c1 | 100 | 95 | 55
Cl.c1ccc(Oc2ccc(Nc3ccnc4c(-c5ccccn5)cccc34)cc2)cc1 | 100 | 58 | 31
CCC(=O)Nc1ccc(C(O)CN2CCC3(C=Cc4ccccc4O3)CC2)cc1 (stereo not drawn) | 93 | 47 | 48
CCCNc1nc(Nc2ccccc2C)nc2ccccc12 | 95 | 64 | 13
CCOCCCn1c(=N)c(C(=O)NCc2ccc(F)cc2)cc2c(=O)n3cccc(C)c3nc21 | 100 | 40 | 21
CC(C)CNCc1cccc(-c2cccc(CN(CCCN3CCN(C)CC3)C(=O)Nc3ccccc3)c2)c1.O=C(O)C(F)(F)F | 95 | 76 | 25
CNC(=O)c1ccccc1Nc1cc(Nc2cc(OC)ccn2)ncc1Cl.O=CO | 100 | 100 | 69
CN1CC=C(c2csc3ccc(NC(=O)Nc4ccc(-c5ccncc5)c5ccccc45)cc23)CC1 | 93 | 99 | 20
CC(=NNC(=N)N)C(=O)Nc1ccc(Cl)c(Cl)c1.O=S(=O)(O)O | 100 | 97 | 0
O=C(O)C(F)(F)F.c1cc(CNCC2CCN(CC3CCCCC3)CC2)cc(-n2ccnc2)c1 | 100 | 99 | 18
COc1cc2nc(N[C@@H](CO)c3ccccc3)nc(NCc3ccccc3)c2cc1OC | 100 | 71 | 6
COc1cc2c(cc1OC)CN(CCc1ccc(NC(=O)c3cc4cc(OC(F)(F)F)ccc4[nH]3)cc1)CC2 | 99 | 20 | 36
COc1ccc(NC2=C(c3ccccc3)C(=O)c3ccccc32)cn1 | 96 | 84 | 0
COc1ccc(CCNC(=O)c2cnc3c(c2)nc(-c2c[nH]c(-c4ccccc4)n2)n3CCc2c[nH]cn2)cc1 | 96 | 70 | 16
O=c1cc(NCCCNCc2cc(Cl)cc(Cl)c2OCc2ccccc2)[nH]c2ccccc12 | 91 | 50 | 0
COc1cc(C2CCN(CCCCNC(=O)c3ccc(NC(=O)c4cc(C(F)(F)F)cc(C(F)(F)F)c4)cc3)CC2)ccc1OC(C)C | 100 | 100 | 21
CC(=O)Nc1ccc(S(=O)(=O)Nc2c(C)cc(Cc3cnc(N)nc3N)cc2C)cc1 | 94 | 0 | 6
O=C(Nc1ccc(Cl)c(Cl)c1)N[C@H]1CCN(CCCCCNC(=O)C2CC2c2ccc(Cl)c(Cl)c2)C1 (stereo partly drawn) | 93 | 8 | 42
Cn1cccc1C(=O)C(=O)Nc1cccc(-c2ccc(-c3nc4cc(C(F)(F)F)ccc4[nH]3)cc2)c1 | 94 | 27 | 62
COc1ccc2nccc([C@@H](O)CN3CCC(NCc4cc5ccccc5o4)CC3)c2c1.O=C(O)C(=O)O | 96 | 72 | 17
Cc1ccc(C)c(-n2c(SCC(=O)Nc3ccc(C(N)=O)cc3)nnc2-c2cccc(Cl)c2)c1 | 92 | 91 | 6
CC[C@H](C)CNC(=O)c1ccnc(-c2ccc(CNC3Cc4ccccc4C3)cc2)c1.O=C(O)C(F)(F)F | 100 | 87 | 18
Cc1ccc(-c2nc(NC(=O)Nc3ccc(C(F)(F)F)cc3)sc2C)cc1Cl | 99 | 86 | 29

Compound | Inhibition (Plasmodium falciparum [1]) [%] | Inhibition (Plasmodium falciparum [2]) [%] | Inhibition (HepG2) [%]
O=C(Nc1cccc(N2CCC(NCCCn3ccnc3)CC2)c1)c1cccc(C(F)(F)F)c1 | 100 | 2 | 8
O=C1Nc2ccccc2/C1=N/NC(=S)N1CCOCC1 | 95 | 75 | 51
Cc1ccc2[nH]c(-c3ccccc3Nc3ccnc4cc(-c5nccs5)ccc34)nc2c1.Cl | 100 | 100 | 40
Cc1ccc(-c2nc(Nc3ccncc3)c3ccccc3n2)s1 | 95 | 34 | 6
Cc1cccc(-c2nn(-c3ccccc3)cc2C(=O)Nc2nnc(C)o2)c1 | 84 | 63 | 38
CCc1ccc(S(=O)(=O)Nc2ccc(CCN3CCC(N4CCCCC4)CC3)cc2)cc1 | 100 | 13 | 35
c1ccc2[nH]c(-c3ccc(-c4ccc(CN5CCCCC5)cc4)s3)nc2c1 | 100 | 69 | 41
COC(=O)c1ccc(NC(=O)c2ccc(CCN3CCC(c4nc(COCC(F)(F)F)c(-c5ccc(F)cc5)o4)CC3)cc2)cc1 | 89 | 37 | 22
CCc1c(C)c2ccc3c(c2oc1=O)CN(CCc1ccc(F)cc1)CO3 | 94 | 85 | 0
O=C(CN1CCC(NCc2cnc(-c3ccc(Cl)cc3)[nH]2)CC1)N1CCc2ccccc21 | 100 | 5 | 11
Nc1ccc(-c2nc3cc(C4=N[C@H]5CCCC[C@H]5N4)ccc3o2)cc1[N+](=O)[O-] | 95 | 33 | 16
Cc1cc(NC(=O)NCCN2CCC(NS(=O)(=O)c3ccccc3F)CC2)c2ccccc2n1 | 81 | 44 | 0
CCc1ccc2nc(-c3ccc(F)cc3)nc(SCC(=O)Nc3sc(C)c(C)c3C#N)c2c1 | 98 | 5 | 0
CCN(CCCN1CCCCC1)c1cc(C)nc(Nc2cc(C(F)(F)F)ccc2C)n1.O=C(O)C(F)(F)F | 96 | 41 | 35
Oc1ccc2ccccc2c1CNCC1CCCCC1 | 98 | 93 | 0
Cc1cnc(Nc2ccccc2)nc1N[C@@H](CCCN)C(=O)Nc1ccccc1.O=C(O)C(F)(F)F | 100 | 0 | 0
CCc1ccc(-c2nc3cc(NC(=O)c4cc([N+](=O)[O-])cc([N+](=O)[O-])c4)ccc3o2)cc1 | 93 | 12 | 12
Cc1cn(CC(=O)Nc2cccc(-c3cccc(-c4nc5cc(C(F)(F)F)ccc5[nH]4)c3)c2)c(=O)[nH]c1=O | 92 | 51 | 15
C[C@H](Cc1ccc(OCCNC[C@H](O)c2cccc(Cl)c2)cc1)NC[C@H](O)c1ccc(Cl)c(Cl)c1.O | 83 | 64 | 69
CCN1CCN(CCCCNc2c3ccccc3nc3ccccc23)CC1.Cl | 100 | 0 | 22
CCc1cc(C(=O)c2cccc(C)c2)c(NC(=O)CN2CCN(C(=O)c3ccco3)CC2)s1 | 91 | 85 | 0
COc1ccc(Nc2nc(N/N=C/c3cc(Br)ccc3O)nc(Nc3ccc([N+](=O)[O-])cc3)n2)cc1 | 97 | 37 | 27
O=C(/C=C/c1ccc(Cl)c(Cl)c1)NCCCCCN1CCCC(CNC(=O)Nc2ccc(C(F)(F)F)cc2)C1 (stereo not drawn) | 100 | 7 | 27
